40 compounds from PubChem BioAssay (EPA / NIEHS) can be followed below.

Each structure is given as a SMILES string. The source made the active and inactive calls. The calls were made as follows: active = hit-call score of the fitted dose curve at least 0.9, where 1 is the maximum; inactive = score below 0.9.

Read-out in the assay: Matrix Metallopeptidase 1 (MMP1), MMP1 (gene 4312)
Kind of assay: BSK_BE3C_MMP1: BioMAP Diversity Plus: BE3C Assay for Matrix Metallopeptidase 1 (MMP1) Biomarker Activity (AID 2283024). To be noted: primary human bronchial epithelial cells; actives raise or lower the signal. As to the method: BSK_BE3C is a cell-based, multiplexed-readout assay that uses bronchial epithelial cell, a human lung primary cell, with measurements taken at 24 hours after chemical dosing in a 96-well plate.BSK_BE3C_MMP1 is an assay component measured in the BSK_BE3C assay. It measures MMP-1 antibody related to regulation of gene expression using ELISA technology.Data from the assay component BSK_BE3C_MMP1 was analyzed into 1 assay endpoint. This assay endpoint, BSK_BE3C_MMP1, was analyzed with bidirectional fitting relative to DMSO as the negative control and baseline of activity. Using a type of binding reporter, gain or loss-of-signal activity can be used to understand changes in the signaling as they relate to the gene MMP1. Furthermore, this assay endpoint can be referred to as a primary readout, because this assay has produced multiple assay endpoints where this one serves a signaling function. To generalize the intended target to other relatable targets, this assay endpoint is annotated to the protease intended target family, where the subfamily is matrix metalloproteinase.
The levels of cell surface (or secreted, indicated by the prefix "s") biomarker endpoints were measured by ELISA. Overt cytotoxicity to cells in confluent adherent cultures (all systems other than the BT system) was assessed by measuring total protein levels using sulforhodamine B (SRB) staining in parallel cultures at the time of biomarker measurements, indicated as SRB endpoints. For proliferation assays for adherent cell types, individual cell types are cultured at sub-confluence and relative cell numbers quantified by SRB staining at time points optimized for each system (48 h: 3C and CASM3C systems; 72 h: BT and HDF3CGF systems; 96 h: SAg system). SRB was performed by staining cells with 0.1% SRB after fixation with 10% TCA and reading wells at 560 nm.Viability and proliferation of PBMC (T cells) was quantified by Alamar Blue reduction for the SAg and BT systems. For PBMC viability (referred to as PBMC Cytotoxicity within the assay endpoint names), cells were plated (75,000/well in a 96-well plate) and then chemical samples added for 1 h before addition of activators, SEB and TSST-1 (20 ng/mL final concentration each). Cells were incubated for 90 h. Then, Alamar Blue (20 uL/well) (Invitrogen, Cat DAL1100) was added for 6 h, and the plates were read with a fluorescence microplate reader at 546/580 nm (excitation/emission). For PBMC proliferation, cells were plated and activated as above but incubated for only 16 h prior to addition of Alamar Blue. Plates were read after 6 h.
Regarding `C=CCc1ccc(OC)c(OC)c1`, the outcome was inactive. As for `Oc1ccccc1O`, the result was inactive. Same read-out and setting: the result for `Nc1nc(Cl)nc2c1ncn2[C@H]1C[C@H](O)[C@@H](CO)O1` reads “inactive”; that for `CN(C)C(=O)NC1(c2ccccc2)CCN(CC[C@@]2(c3ccc(F)c(F)c3)CN(C(=O)c3ccccc3)CCO2)CC1`, “inactive”. Still for that read-out and setting: for `CCCCCCCC(=O)OC` the value was “inactive”; for `CCCCC(CC)COC(=O)CCCCCCCC(=O)OCC(CC)CCCC` (stereo not given), “inactive”. For the compound `CN(C)C(=O)NC1(c2ccccc2)CCN(CCC[C@]2(c3ccc(Cl)c(Cl)c3)CCCN(C(=O)c3ccccc3)C2)CC1`, the outcome was inactive. Turning to `CC(C)(O)c1ccc(CNC(=O)c2cccnc2Oc2ccc(F)cc2)cc1`, the outcome was inactive. Take `COC(=O)CCCC(=O)OC`: the result was inactive. Consider `CC1=C(C)S(=O)(=O)CCS1(=O)=O`, for which the result was inactive. For `CCCCCCCCCC[N+](C)(C)[O-]`, the outcome was inactive. `Oc1ccc(O)cc1`: the AC50 (usually the concentration giving half of the maximal activity seen) is 2.96 µM (active). `C/C=C/C=C/C(=O)O`: the result was inactive. On the same count and under the same terms, for `CO[C@@H]1COCC[C@@H]1N[C@@H]1CC[C@@](C(=O)N2CCc3ncc(C(F)(F)F)cc3C2)(C(C)C)C1` the value was “inactive”. Same read-out and setting: for `O=[Si]=O` the value was “inactive”.

Take `CCCCCCCCCCCCCCOS(=O)(=O)O`: the concentration at half-maximal activity (AC50) was 31.8 µM (active). Consider `O=C(Oc1ccccc1)c1cccc(C(=O)Oc2ccccc2)c1`, for which the outcome was inactive. As for `COC(=O)CCC(=O)OC`, the outcome was inactive.

`O=C1O[C@H]([C@H](O)CO)C(O)=C1O`: the outcome was inactive. Turning to `Cc1cn([C@H]2C=C[C@@H](CO)O2)c(=O)[nH]c1=O`, the result was inactive. Turning to `CCCCCCC(C=O)=Cc1ccccc1`, the outcome was inactive. Still for that read-out and setting: for `CCCCC(CC)COP(=O)(OCC(CC)CCCC)OCC(CC)CCCC` (stereo not given) the value was “inactive”; for `CC(=O)S[C@H](C(=O)N[C@H]1Cc2ccccc2[C@H]2CCC[C@@H](C(=O)O)N2C1=O)C(C)C`, “inactive”; for `Cn1cnc2c1c(=O)[nH]c(=O)n2C`, “inactive”. For `COc1ccc(OC(F)(F)F)cc1CN[C@H]1CCCN[C@H]1c1ccccc1`, the outcome was inactive.

With `CC(C)OC(=O)C(C)(C)Oc1ccc(C(=O)c2ccc(Cl)cc2)cc1`, the AC50 was 13.3 µM (active). Consider `CC(=O)OCC(COC(C)=O)OC(C)=O`, for which the result was inactive. As to `OCC(CO)n1cnc(-c2ccc(F)cc2)c1-c1ccnc(Oc2ccccc2)n1`, the concentration at half-maximal activity (AC50) was 0.594 µM (active).

For `NC=O`, the result was inactive. In the case of `CC(=O)O[C@]1(C(C)=O)CC[C@H]2[C@@H]3C=C(Cl)C4=CC(=O)[C@@H]5C[C@@H]5[C@]4(C)[C@H]3CC[C@@]21C`, the concentration at half-maximal activity (AC50) is 4.91 µM (active). Regarding `O=C(N[C@@H](c1ccccc1)[C@@H]1CCCCN1)c1cccc(C(F)(F)F)c1Cl`, the AC50 is 31.8 µM (active). On to `Cc1ccc(C(C)(C)C)c(O)c1`, for which the result was inactive. For the compound `CC(N)=O`, the outcome was inactive. On to `OCC(O)CO`, for which the result was inactive.

With `O=C1c2c(O)cccc2Cc2cccc(O)c21`, the half-maximal activity concentration (AC50) is 4.63 µM (active). For the compound `Cc1cc(Cc2ccc(N)c(C)c2)ccc1N`, the outcome was inactive. Regarding `CCOCCOCCO`, the outcome was inactive. Turning to `C/C=C/c1ccc(OC)cc1`, the outcome was inactive. On to `O=C1CCCCC1`, for which the outcome was inactive. Regarding `O=C1OC(c2ccc(O)cc2)(c2ccc(O)cc2)c2ccccc21`, the half-maximal activity concentration (AC50) was 3.97 µM (active).
